# Tests used:
# Assay in all cases: PBM binding z-score (relative to random genomic background probes); higher = stronger binding; sequences stand for … in GC…GCGATTGACAGCGTAGAATGAAGG
# [1] = test system: FXR:RXRa (NR concentration 270 nM, RXRa partner concentration 90 nM)
# Outline: (§1)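 Custom Agilent 4×180K protein-binding microarrays carried double-stranded probes. Their 34-nt variable regions held direct-repeat seeds, single-nucleotide variants, half-site ablations and random human genomic background sequences. Arrays were incubated 1 h with ligand-free nuclear receptor dimers in PBS pH 7.4, 2% milk, 0.02% Triton X-100, 1 mM DTT, 0.2 mg/mL BSA and 0.4 mg/ml salmon testes DNA. Antibodies against each partner (one per run) detected binding, and scanned fluorescence was regression-normalized. Binding z-scores use random background probes as reference.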
# [2] = test system: LXRa:RXRa (NR concentration 270 nM, RXRa partner concentration 90 nM)
# Outline: as §1
# [3] = test system: LXRa homodimer (NR concentration 270 nM)
# Outline: as §1
# [4] = test system: LXRb:RXRa (NR concentration 270 nM, RXRa partner concentration 90 nM)
# Outline: as §1
# [5] = test system: LXRb homodimer (NR concentration 270 nM)
# Outline: as §1
# [6] = test system: PPARa:RXRa (NR concentration 270 nM, RXRa partner concentration 90 nM)
# Outline: as §1
# [7] = test system: PPARg:RXRa (NR concentration 180 nM, RXRa partner concentration 90 nM)
# Outline: as §1
# [8] = test system: PPARg:RXRa 270nM:90nM, anti-RXR (NR concentration 270 nM, RXRa partner concentration 90 nM)
# Outline: as §1
# [9] = test system: PPARg:RXRa 30nM:10nM, anti-RXR (NR concentration 30 nM, RXRa partner concentration 10 nM)
# Outline: as §1
# [10] = test system: PPARg:RXRa 90nM:30nM, anti-RXR (NR concentration 90 nM, RXRa partner concentration 30 nM)
# Outline: as §1
# [11] = test system: PPARg:RXRa DBDmut IVT, anti-RXR (DBD mutation: RXRa K156A/R161A, NR concentration 270 nM, RXRa partner concentration 90 nM)
# Outline: as §1
# [12] = test system: PPARg:RXRa IVT, anti-PPARg (NR concentration 270 nM, RXRa partner concentration 90 nM)
# Outline: as §1
# [13] = test system: PPARg DBDmut:RXRa IVT, anti-PPARg (DBD mutation: PPARg1 K132A/R137A, NR concentration 270 nM, RXRa partner concentration 90 nM)
# Outline: as §1
# [14] = test system: PPARg DBDmut IVT, anti-PPARg (DBD mutation: PPARg1 K132A/R137A, NR concentration 270 nM)
# Outline: as §1
# [15] = test system: PPARg homodimer (NR concentration 180 nM)
# Outline: as §1
# [16] = test system: PXR:RXRa (NR concentration 270 nM, RXRa partner concentration 90 nM)
# Outline: as §1
# [17] = test system: PXR homodimer (NR concentration 270 nM)
# Outline: as §1
# [18] = test system: RARa:RXR (NR concentration 270 nM, RXRa partner concentration 90 nM)
# Outline: as §1
# [19] = test system: RARa homodimer (NR concentration 270 nM)
# Outline: as §1
# [20] = test system: RARb:RXRa (NR concentration 270 nM, RXRa partner concentration 90 nM)
# Outline: as §1
Sequence,PBM binding z-score [1],PBM binding z-score [2],PBM binding z-score [3],PBM binding z-score [4],PBM binding z-score [5],PBM binding z-score [6],PBM binding z-score [7],PBM binding z-score [8],PBM binding z-score [9],PBM binding z-score [10],PBM binding z-score [11],PBM binding z-score [12],PBM binding z-score [13],PBM binding z-score [14],PBM binding z-score [15],PBM binding z-score [16],PBM binding z-score [17],PBM binding z-score [18],PBM binding z-score [19],PBM binding z-score [20]
TCGAGTAGGTTACTAATGGGGCATTCAGCTTTCT,-0.458,2.4,-0.454,1.24,-0.917,0.717,-0.149,0.701,0.939,0.928,3.02,2.39,0.0923,-0.475,-0.0554,0.00033,-0.441,0.224,-0.684,0.494
TTTTGTAGATCAGCAGGTTAAGAAAGCTGGCCAA,-0.421,-0.315,-0.236,0.141,-0.319,0.634,-0.106,0.922,0.508,0.797,0.508,1.04,-0.105,0.632,0.357,0.0195,-0.117,0.084,0.0423,0.0903
ACTAGATGGTCAGCTGAGGTCACACACAATTCGG,4.73,3.89,2.33,3.48,0.584,3.6,1.95,2.13,0.736,1.61,0.982,2.14,1.06,0.428,2.89,5.58,1.53,4.43,1.34,3.75
CCTTACGGGTGAAGGTTATAGCACGGGTGGTACG,0.149,0.504,-0.127,0.0957,-0.349,1.61,1.09,1.51,-0.0216,0.958,0.6,1.31,-0.607,-1.16,0.456,0.216,-0.0716,0.732,0.409,1.31
TCTATTAGTTGAAGGGCAACCGGCGAGTCCGTTT,0.888,1.19,0.417,0.88,0.229,0.966,-0.211,2.04,3.53,2.92,2.36,0.473,0.341,0.729,1.25,0.943,0.705,0.455,0.951,1.74
CGTCAAAGTTCAACTAAGGGAACGTAAAGCACGC,6.99,6.08,3.68,3.74,1.85,4.93,4.78,5.73,1.94,4.2,0.0961,1.71,0.646,0.162,2.6,4.91,3.23,3.84,1.55,5.25
CCGCGTAGGTTATGGGGCATTCAGGCAACGGTGA,0.332,0.33,-0.277,0.756,-0.566,1.43,0.613,1.17,-0.391,0.458,0.695,0.593,-1.12,-0.878,0.303,-0.0775,-0.606,0.609,0.000588,0.985
